Assay results as given in PubChem BioAssay (NCI).
The panel holds about 83,000 compounds, 20% with a hit somewhere; the sample as a whole holds those more often.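 Method: cells in 96-well plates; compound added at one concentration; 48 h incubation; percent growth measured; values under 10 scored active.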 Activity calls are given as the source filed them.

Tested on: HCT-15 colon
Assay: NCI-60 one-dose screen, 48 h (100 = growth as untreated, 0 = no growth, -100 = all killed)
Details: 10 µM unless noted

Row | SMILES | growth
1 | COCCOC(=O)C1=C(C)NC(=S)NC1c1ccc2c(c1)OCO2 (stereo not drawn) | 102% (inactive)
2 | O=S(=O)(Nc1ccc(F)c(Cl)c1)c1ccc(-c2cnc(C3CC3)o2)cc1 | 22.3% (inactive)
3 | NCCN1CCN(c2nccc(-c3ccc4ccccc4c3)n2)CC1 | 4.28% (active)
4 | CCN(CC)Cc1cc(Nc2c3ccc(Cl)cc3nc3c(C)cccc23)ccc1O | -45.8% (active)
5 | N#Cc1ccc(NC(=O)Nc2ccc(Cc3ccc(NC(=O)Nc4ccc(C#N)cc4)cc3)cc2)cc1 | 25.9% (inactive)
6 | CCCCNc1ccc2c3c1cccc3c(=O)n1c3ccccc3nc21 | 76.2% (inactive)
7 | O=C1O[C@H]([C@H](O)CO)C(O)=C1O | 103% (inactive)
8 | CCC(=O)OCc1cccc(OC)c1 | 92.2% (inactive)
9 | Cc1ccc2cnc(N)c(C#Cc3cncc(C(=O)Nc4ccc(CN5CCN(C)CC5)c(C(F)(F)F)c4)c3)c2c1 | -91.9% (active)
10 | CC#Cc1nc2ccccc2c(=O)[nH]1 | 3.71% (active)
11 | COc1cc2c(cc1O)CCc1cc(O)cc(OC)c1-2 | 90.7% (inactive)
12 | CCCCCCCCCCCCS(=O)CC(C)O (stereo not drawn) | 104% (inactive)
13 | CCN(CC)CCCNc1cccc2c(SCc3ccccc3)ccnc12 | 81.1% (inactive)
14 | COc1ccc(/C=C2\N=C3Sc4cc(Cl)ccc4C(=O)N3C2=O)cc1 | 102% (inactive)
15 | O=C1C(Cl)=C(Cl)C(=O)c2c1nc1n2CCCC1 | 103% (inactive)
16 | CN1CCN(Cc2ccc(NC(=O)c3cncc(C#Cc4c(N)ncc5ccc(C#N)cc45)c3)cc2C(F)(F)F)CC1 | -81.8% (active)
17 | Nc1nc(SCc2ccccc2)c2ncn(C3CCCC3)c2n1 | -58.9% (active)
18 | COc1cc(NC(N)=NCC(C)(C)COc2ccc(C(F)(F)F)cc2)cnc1C#N | 59.9% (inactive)
19 | CCCCCCCCCCCCCCCC(=O)OCC1OC(n2cnc3c(=S)nc(N)[nH]c32)C(OC(=O)CCCCCCCCCCCCCCC)C1OC(=O)CCCCCCCCCCCCCCC (stereo not drawn) | 55.1% (inactive)
20 | O=[N+]([O-])c1cccc(-c2nc3sccn3c2-c2ccnc(NCCCNS(=O)(=O)c3ccc(Br)cc3)n2)c1 | 34.1% (inactive)

Row | SMILES | growth
21 | COc1ccc(-c2nc(Nc3cc(C)[nH]n3)c3ccccc3n2)cc1 | 42.4% (inactive)
22 | O=C1Nc2c(ccc(Cl)c2Cl)/C1=C/c1cc(Br)c(O)c(Br)c1 | 52.4% (inactive)
23 | Nc1nc2ccc(-c3nc4ccc5[nH]ncc5c4c4c3CCC4)cc2s1 | 11.3% (inactive)
24 | Cc1cc(Cl)ccc1Nc1nc(C(F)(F)F)ccc1C(=O)N/N=C/c1ccc(F)cc1 | 6.36% (active)
25 | COc1ccc(C(=O)COc2ccc(/C=C3\Oc4ccc(Cl)cc4C3=O)cc2)cc1 | 103% (inactive)
26 | CC[C@@H](C)OC(=O)c1nn(C(C)=O)c2ccccc12 | 89.9% (inactive)
27 | CCN(CC)c1ccc(/C=C/C2=[N+](C)c3ccccc3C2(C)C)cc1 | 41.1% (inactive)
28 | CCCCCCCCCCCCCCCC[N+]1(CC)CCCC1 | 22.8% (inactive)
29 | COc1cc(OC)c(/C=C/c2cc[n+](C)c3ccccc23)c(OC)c1 | 90.9% (inactive)
30 | CC[C@H](Nc1nc(N)nc(C)c1C#N)c1nc2cccc(NCc3ccc(C(=O)NO)cc3)c2c(=O)n1-c1ccccc1 | 38.7% (inactive)
31 | O=C(CN1CCOCC1)Nc1ccc(Cn2nnc3c2C(=O)c2nnn(Cc4ccc(NC(=O)CN5CCOCC5)cc4)c2C3=O)cc1 | 70.8% (inactive)
32 | COc1ccc2[nH]c(=O)c(/C=C/C(=O)c3ccc(Nc4nccc(-c5ccc6ccccc6c5)n4)cc3)cc2c1 | 110% (inactive)
33 | OC(c1cccc(C(F)(F)F)c1)c1cnccc1NC1CCCCCC1 (stereo not drawn) | 8.21% (active)
34 | CNC(=O)c1cc(Oc2ccc3nc(NC(=O)Nc4ccc(CN5CCOCC5)c(C(F)(F)F)c4)sc3c2)ccn1 | 24.5% (inactive)
35 | O=c1c2cccc3c(Nc4ccccn4)ccc(c32)c2nc3ccccc3n12 | 59.2% (inactive)
36 | CC(C)[C@@H]1CC[C@]2(C(=O)NCCCCN=C(N)N)CC[C@]3(C)[C@H](CC[C@@H]4[C@@]5(C)CCC(=O)C(C)(C)[C@@H]5CC[C@]43C)[C@@H]12 | 96.4% (inactive)
37 | Cc1ccc2c(c1)n([O-])c1cc(Cl)ccc1[n+]2=O | 119% (inactive)
38 | CC(C)(C)n1cc(-c2ccnc(NCCCNS(=O)(=O)c3cccc4ccccc34)c2)c(-c2cccc(O)c2)n1 | -19.5% (active)
39 | COc1ccc(-c2cc(=O)[nH]c3c(OC)c4ccccc4c(OC)c23)cc1 | 26.3% (inactive)

Tested on: HT29 colon
Assay: as above
Details: 10 µM unless noted

Row | SMILES | growth
40 | COCCOC(=O)C1=C(C)NC(=S)NC1c1ccc2c(c1)OCO2 (stereo not drawn) | 96.7% (inactive)
41 | O=S(=O)(Nc1ccc(F)c(Cl)c1)c1ccc(-c2cnc(C3CC3)o2)cc1 | -3.16% (active)
42 | NCCN1CCN(c2nccc(-c3ccc4ccccc4c3)n2)CC1 | -33.6% (active)
43 | CCN(CC)Cc1cc(Nc2c3ccc(Cl)cc3nc3c(C)cccc23)ccc1O | -41.8% (active)
44 | N#Cc1ccc(NC(=O)Nc2ccc(Cc3ccc(NC(=O)Nc4ccc(C#N)cc4)cc3)cc2)cc1 | 52.5% (inactive)
45 | CCCCNc1ccc2c3c1cccc3c(=O)n1c3ccccc3nc21 | 80.4% (inactive)
46 | O=C1O[C@H]([C@H](O)CO)C(O)=C1O | 105% (inactive)
47 | CCC(=O)OCc1cccc(OC)c1 | 90% (inactive)
48 | Cc1ccc2cnc(N)c(C#Cc3cncc(C(=O)Nc4ccc(CN5CCN(C)CC5)c(C(F)(F)F)c4)c3)c2c1 | -69.9% (active)
49 | CC#Cc1nc2ccccc2c(=O)[nH]1 | 51.2% (inactive)
50 | COc1cc2c(cc1O)CCc1cc(O)cc(OC)c1-2 | 95.6% (inactive)
51 | CCCCCCCCCCCCS(=O)CC(C)O (stereo not drawn) | 110% (inactive)
52 | CCN(CC)CCCNc1cccc2c(SCc3ccccc3)ccnc12 | -33.1% (active)
53 | COc1ccc(/C=C2\N=C3Sc4cc(Cl)ccc4C(=O)N3C2=O)cc1 | 104% (inactive)
54 | O=C1C(Cl)=C(Cl)C(=O)c2c1nc1n2CCCC1 | 99.7% (inactive)
55 | CN1CCN(Cc2ccc(NC(=O)c3cncc(C#Cc4c(N)ncc5ccc(C#N)cc45)c3)cc2C(F)(F)F)CC1 | -75.7% (active)
56 | Nc1nc(SCc2ccccc2)c2ncn(C3CCCC3)c2n1 | 114% (inactive)
57 | COc1cc(NC(N)=NCC(C)(C)COc2ccc(C(F)(F)F)cc2)cnc1C#N | 26.9% (inactive)
58 | CCCCCCCCCCCCCCCC(=O)OCC1OC(n2cnc3c(=S)nc(N)[nH]c32)C(OC(=O)CCCCCCCCCCCCCCC)C1OC(=O)CCCCCCCCCCCCCCC (stereo not drawn) | 37.7% (inactive)
59 | O=[N+]([O-])c1cccc(-c2nc3sccn3c2-c2ccnc(NCCCNS(=O)(=O)c3ccc(Br)cc3)n2)c1 | 57.1% (inactive)

Row | SMILES | growth
60 | COc1ccc(-c2nc(Nc3cc(C)[nH]n3)c3ccccc3n2)cc1 | 17.4% (inactive)
61 | O=C1Nc2c(ccc(Cl)c2Cl)/C1=C/c1cc(Br)c(O)c(Br)c1 | 56.6% (inactive)
62 | Nc1nc2ccc(-c3nc4ccc5[nH]ncc5c4c4c3CCC4)cc2s1 | 8.06% (active)
63 | Cc1cc(Cl)ccc1Nc1nc(C(F)(F)F)ccc1C(=O)N/N=C/c1ccc(F)cc1 | 4.55% (active)
64 | COc1ccc(C(=O)COc2ccc(/C=C3\Oc4ccc(Cl)cc4C3=O)cc2)cc1 | 109% (inactive)
65 | CC[C@@H](C)OC(=O)c1nn(C(C)=O)c2ccccc12 | 107% (inactive)
66 | CCN(CC)c1ccc(/C=C/C2=[N+](C)c3ccccc3C2(C)C)cc1 | 10.7% (inactive)
67 | CCCCCCCCCCCCCCCC[N+]1(CC)CCCC1 | -65.7% (active)
68 | COc1cc(OC)c(/C=C/c2cc[n+](C)c3ccccc23)c(OC)c1 | 0.813% (active)
69 | CC[C@H](Nc1nc(N)nc(C)c1C#N)c1nc2cccc(NCc3ccc(C(=O)NO)cc3)c2c(=O)n1-c1ccccc1 | 3.55% (active)
70 | O=C(CN1CCOCC1)Nc1ccc(Cn2nnc3c2C(=O)c2nnn(Cc4ccc(NC(=O)CN5CCOCC5)cc4)c2C3=O)cc1 | -37.3% (active)
71 | COc1ccc2[nH]c(=O)c(/C=C/C(=O)c3ccc(Nc4nccc(-c5ccc6ccccc6c5)n4)cc3)cc2c1 | 102% (inactive)
72 | OC(c1cccc(C(F)(F)F)c1)c1cnccc1NC1CCCCCC1 (stereo not drawn) | -6.41% (active)
73 | CNC(=O)c1cc(Oc2ccc3nc(NC(=O)Nc4ccc(CN5CCOCC5)c(C(F)(F)F)c4)sc3c2)ccn1 | 45.3% (inactive)
74 | O=c1c2cccc3c(Nc4ccccn4)ccc(c32)c2nc3ccccc3n12 | 64.6% (inactive)
75 | CC(C)[C@@H]1CC[C@]2(C(=O)NCCCCN=C(N)N)CC[C@]3(C)[C@H](CC[C@@H]4[C@@]5(C)CCC(=O)C(C)(C)[C@@H]5CC[C@]43C)[C@@H]12 | 40.2% (inactive)
76 | Cc1ccc2c(c1)n([O-])c1cc(Cl)ccc1[n+]2=O | 112% (inactive)
77 | CC(C)(C)n1cc(-c2ccnc(NCCCNS(=O)(=O)c3cccc4ccccc34)c2)c(-c2cccc(O)c2)n1 | -20.2% (active)
78 | COc1ccc(-c2cc(=O)[nH]c3c(OC)c4ccccc4c(OC)c23)cc1 | 2.07% (active)
